Laboratory results published in article PMC7862700, “An all-to-all approach to the identification of sequence-specific readers for epigenetic DNA modifications on cytosine”.

Experiments:
Assay in all cases: DAPPL (digital affinity profiling via proximity ligation, sequencing); 10 mM Tris-HCl pH 7.5, 50 mM NaCl, 1 mM DTT, 4% glycerol, room temperature, 30 min; GST-TFs on glutathione beads, 16-mer random dsDNA library, 0.1% formaldehyde crosslink after washing; high values mean tight binding
FLI1 = biological target: T1, FLI1 (Homo sapiens, UniProt Q01543 1-452); settings: protein: recombinant; tags: N-terminal GST; dsDNA, one strand shown
T1 sequence: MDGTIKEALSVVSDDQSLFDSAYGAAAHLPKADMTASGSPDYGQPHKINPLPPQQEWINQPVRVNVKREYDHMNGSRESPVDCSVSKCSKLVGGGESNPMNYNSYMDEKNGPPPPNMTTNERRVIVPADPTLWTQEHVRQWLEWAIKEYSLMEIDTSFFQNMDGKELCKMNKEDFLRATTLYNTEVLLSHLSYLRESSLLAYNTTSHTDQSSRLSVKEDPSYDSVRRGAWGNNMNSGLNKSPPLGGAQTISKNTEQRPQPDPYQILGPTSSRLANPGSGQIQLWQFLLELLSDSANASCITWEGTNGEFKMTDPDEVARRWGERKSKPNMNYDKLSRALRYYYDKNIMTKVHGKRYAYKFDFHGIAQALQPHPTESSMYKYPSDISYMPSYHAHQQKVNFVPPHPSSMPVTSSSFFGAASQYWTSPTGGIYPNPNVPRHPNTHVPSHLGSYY
Procedure, shortened: (§1)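 Each value of binding signal is a hexamer's read frequency for a factor divided by the same hexamer's frequency in the tag-only sample. Barcoded, bead-captured GST fusions of human transcription factors made in yeast were pooled with that sample and incubated with 200 nmole of a random double-stranded 16-mer DNA library in Tris/NaCl/DTT/glycerol buffer at room temperature for 30 min. Washing, 0.1% formaldehyde crosslinking, proximity ligation, PCR and Illumina NextSeq500 sequencing followed.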

ELK1 = biological target: T2, ELK1 (Homo sapiens, UniProt P19419 1-428); settings: protein: recombinant; tags: N-terminal GST; dsDNA, one strand shown
T2 sequence: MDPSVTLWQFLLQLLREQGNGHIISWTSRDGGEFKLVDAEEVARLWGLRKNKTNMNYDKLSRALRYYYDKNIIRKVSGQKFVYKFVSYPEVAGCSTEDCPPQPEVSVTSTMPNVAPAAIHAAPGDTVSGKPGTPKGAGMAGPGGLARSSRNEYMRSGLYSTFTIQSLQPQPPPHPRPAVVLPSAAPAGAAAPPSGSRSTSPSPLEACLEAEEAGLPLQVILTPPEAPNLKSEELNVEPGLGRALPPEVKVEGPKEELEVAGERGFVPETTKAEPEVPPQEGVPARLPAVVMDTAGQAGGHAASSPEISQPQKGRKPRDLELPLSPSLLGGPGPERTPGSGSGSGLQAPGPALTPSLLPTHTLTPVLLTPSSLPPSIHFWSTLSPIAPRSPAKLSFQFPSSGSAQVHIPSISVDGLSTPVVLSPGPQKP
Procedure, shortened: as §1

GABPA = biological target: T3, GABPA (Homo sapiens, UniProt Q06546 1-454); settings: protein: recombinant; tags: N-terminal GST; dsDNA, one strand shown
T3 sequence: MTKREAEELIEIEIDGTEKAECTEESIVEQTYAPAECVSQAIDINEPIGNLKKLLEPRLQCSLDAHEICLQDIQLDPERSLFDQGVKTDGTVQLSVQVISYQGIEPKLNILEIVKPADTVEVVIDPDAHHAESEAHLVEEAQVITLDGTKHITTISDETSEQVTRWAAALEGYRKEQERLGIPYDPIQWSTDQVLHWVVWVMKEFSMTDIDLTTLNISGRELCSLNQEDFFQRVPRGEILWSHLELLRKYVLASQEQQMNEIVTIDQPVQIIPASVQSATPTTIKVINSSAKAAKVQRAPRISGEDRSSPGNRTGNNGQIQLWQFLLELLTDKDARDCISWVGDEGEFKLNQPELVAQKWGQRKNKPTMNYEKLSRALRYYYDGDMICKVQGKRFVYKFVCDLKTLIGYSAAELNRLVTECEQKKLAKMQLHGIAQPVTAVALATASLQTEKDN
Procedure, shortened: as §1

ERG = biological target: T4, ERG (Homo sapiens, UniProt P11308 1-479); settings: protein: recombinant; tags: N-terminal GST; dsDNA, one strand shown
T4 sequence: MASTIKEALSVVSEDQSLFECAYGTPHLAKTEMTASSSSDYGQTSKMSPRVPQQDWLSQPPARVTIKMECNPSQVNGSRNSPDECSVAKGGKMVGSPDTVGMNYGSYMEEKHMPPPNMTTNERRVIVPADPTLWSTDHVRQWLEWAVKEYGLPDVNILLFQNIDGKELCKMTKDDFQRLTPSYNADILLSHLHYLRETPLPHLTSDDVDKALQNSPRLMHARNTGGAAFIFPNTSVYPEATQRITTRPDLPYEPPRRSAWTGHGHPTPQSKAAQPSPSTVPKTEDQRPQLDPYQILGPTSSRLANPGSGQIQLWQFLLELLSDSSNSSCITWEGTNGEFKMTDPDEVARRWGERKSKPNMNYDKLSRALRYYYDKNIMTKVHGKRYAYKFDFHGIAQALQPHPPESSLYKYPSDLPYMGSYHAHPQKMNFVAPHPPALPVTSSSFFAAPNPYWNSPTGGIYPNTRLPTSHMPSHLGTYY
Procedure, shortened: as §1

ELF1 = ELF1 (Homo sapiens, UniProt P32519 1-619); settings: protein: recombinant; tags: N-terminal GST; dsDNA, one strand shown
ELF1, sequence (P32519 whole entry): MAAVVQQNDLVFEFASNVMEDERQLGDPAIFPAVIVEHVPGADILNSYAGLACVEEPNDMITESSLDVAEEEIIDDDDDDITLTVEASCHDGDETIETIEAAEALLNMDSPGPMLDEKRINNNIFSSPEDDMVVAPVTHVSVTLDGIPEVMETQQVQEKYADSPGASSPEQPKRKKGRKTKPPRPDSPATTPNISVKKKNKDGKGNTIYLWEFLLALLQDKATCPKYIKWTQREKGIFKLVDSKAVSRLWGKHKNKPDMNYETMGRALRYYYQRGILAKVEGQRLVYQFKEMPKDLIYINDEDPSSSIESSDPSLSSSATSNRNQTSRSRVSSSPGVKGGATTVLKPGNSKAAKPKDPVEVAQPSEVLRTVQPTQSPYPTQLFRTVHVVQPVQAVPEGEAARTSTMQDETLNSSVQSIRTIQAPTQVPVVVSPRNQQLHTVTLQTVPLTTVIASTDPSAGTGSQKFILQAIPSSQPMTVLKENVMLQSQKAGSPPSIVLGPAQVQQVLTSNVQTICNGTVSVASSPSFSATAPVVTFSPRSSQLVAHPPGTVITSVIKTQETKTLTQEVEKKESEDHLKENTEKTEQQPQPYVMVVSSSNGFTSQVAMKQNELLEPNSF
Procedure, shortened: as §1

EHF = biological target: T5, EHF (Homo sapiens, UniProt Q9NZC4 1-300); settings: protein: recombinant; tags: N-terminal GST; dsDNA, one strand shown
T5 sequence: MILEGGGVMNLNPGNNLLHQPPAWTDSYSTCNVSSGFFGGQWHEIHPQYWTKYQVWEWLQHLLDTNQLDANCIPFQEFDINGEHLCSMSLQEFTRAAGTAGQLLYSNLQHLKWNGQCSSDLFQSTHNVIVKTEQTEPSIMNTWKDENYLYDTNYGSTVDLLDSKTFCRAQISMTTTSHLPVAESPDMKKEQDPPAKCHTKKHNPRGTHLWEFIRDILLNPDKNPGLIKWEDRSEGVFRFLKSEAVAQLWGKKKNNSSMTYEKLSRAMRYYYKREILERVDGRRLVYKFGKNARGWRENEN
Procedure, shortened: as §1

SPI1 = SPI1 (Homo sapiens, UniProt P17947 1-270); settings: protein: recombinant; tags: N-terminal GST; dsDNA, one strand shown
Procedure, shortened: as §1

SPIB = SPIB (Homo sapiens, UniProt Q01892 1-262); settings: protein: recombinant; tags: N-terminal GST; dsDNA, one strand shown
SPIB, sequence (Q01892 whole entry): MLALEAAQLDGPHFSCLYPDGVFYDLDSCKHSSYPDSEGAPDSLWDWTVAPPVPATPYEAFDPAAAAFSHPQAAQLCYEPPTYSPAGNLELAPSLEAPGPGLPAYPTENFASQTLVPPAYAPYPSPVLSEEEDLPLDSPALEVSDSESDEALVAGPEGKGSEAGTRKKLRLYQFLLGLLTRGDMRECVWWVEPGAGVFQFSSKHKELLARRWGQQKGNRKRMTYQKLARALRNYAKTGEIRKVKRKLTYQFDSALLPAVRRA
Procedure, shortened: as §1

ELK3 = biological target: T6, ELK3 (Homo sapiens, UniProt P41970 1-407); settings: protein: recombinant; tags: N-terminal GST; dsDNA, one strand shown
T6 sequence: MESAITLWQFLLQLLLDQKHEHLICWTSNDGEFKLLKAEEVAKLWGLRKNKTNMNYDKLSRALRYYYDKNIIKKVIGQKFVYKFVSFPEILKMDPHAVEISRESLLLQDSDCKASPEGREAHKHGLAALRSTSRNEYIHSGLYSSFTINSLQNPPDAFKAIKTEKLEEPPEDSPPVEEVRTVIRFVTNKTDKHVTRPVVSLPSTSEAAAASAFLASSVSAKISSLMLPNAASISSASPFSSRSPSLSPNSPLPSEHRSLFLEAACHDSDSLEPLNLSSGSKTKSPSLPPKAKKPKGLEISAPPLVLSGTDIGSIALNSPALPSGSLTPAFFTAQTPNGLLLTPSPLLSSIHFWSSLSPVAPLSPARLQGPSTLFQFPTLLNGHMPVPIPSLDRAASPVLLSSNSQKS
Procedure, shortened: as §1

FEV = biological target: T7, FEV (Homo sapiens, UniProt Q99581 1-238); settings: protein: recombinant; tags: N-terminal GST; dsDNA, one strand shown
T7 sequence: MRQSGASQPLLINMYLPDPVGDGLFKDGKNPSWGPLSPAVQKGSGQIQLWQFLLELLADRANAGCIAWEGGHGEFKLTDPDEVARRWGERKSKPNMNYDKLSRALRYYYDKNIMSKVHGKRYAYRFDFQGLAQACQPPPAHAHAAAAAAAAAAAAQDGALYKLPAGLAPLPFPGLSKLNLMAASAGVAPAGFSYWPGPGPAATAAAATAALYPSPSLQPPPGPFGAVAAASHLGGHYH
Procedure, shortened: as §1

ETV5 = ETV5 (Homo sapiens, UniProt P41161 1-510); settings: protein: recombinant; tags: N-terminal GST; dsDNA, one strand shown
ETV5, sequence (P41161 whole entry): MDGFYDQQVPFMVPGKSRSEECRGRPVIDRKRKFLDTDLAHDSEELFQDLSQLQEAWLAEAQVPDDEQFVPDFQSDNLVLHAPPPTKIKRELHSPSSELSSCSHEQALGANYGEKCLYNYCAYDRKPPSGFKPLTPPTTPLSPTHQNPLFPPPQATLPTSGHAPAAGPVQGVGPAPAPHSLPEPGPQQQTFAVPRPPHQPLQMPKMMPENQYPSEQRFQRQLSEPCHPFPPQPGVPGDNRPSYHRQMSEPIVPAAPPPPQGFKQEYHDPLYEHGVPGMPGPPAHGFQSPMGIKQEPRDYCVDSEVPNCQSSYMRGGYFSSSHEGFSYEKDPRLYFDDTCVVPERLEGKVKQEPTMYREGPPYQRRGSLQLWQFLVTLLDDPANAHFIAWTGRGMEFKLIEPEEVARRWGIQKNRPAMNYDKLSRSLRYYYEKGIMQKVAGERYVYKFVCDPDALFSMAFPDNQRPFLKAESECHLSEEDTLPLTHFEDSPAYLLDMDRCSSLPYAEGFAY
Procedure, shortened: as §1

HSF1 = HSF1 (Homo sapiens, UniProt Q00613 1-529); settings: protein: recombinant; tags: N-terminal GST; chain copies: 3; dsDNA, one strand shown
HSF1, sequence (Q00613 whole entry): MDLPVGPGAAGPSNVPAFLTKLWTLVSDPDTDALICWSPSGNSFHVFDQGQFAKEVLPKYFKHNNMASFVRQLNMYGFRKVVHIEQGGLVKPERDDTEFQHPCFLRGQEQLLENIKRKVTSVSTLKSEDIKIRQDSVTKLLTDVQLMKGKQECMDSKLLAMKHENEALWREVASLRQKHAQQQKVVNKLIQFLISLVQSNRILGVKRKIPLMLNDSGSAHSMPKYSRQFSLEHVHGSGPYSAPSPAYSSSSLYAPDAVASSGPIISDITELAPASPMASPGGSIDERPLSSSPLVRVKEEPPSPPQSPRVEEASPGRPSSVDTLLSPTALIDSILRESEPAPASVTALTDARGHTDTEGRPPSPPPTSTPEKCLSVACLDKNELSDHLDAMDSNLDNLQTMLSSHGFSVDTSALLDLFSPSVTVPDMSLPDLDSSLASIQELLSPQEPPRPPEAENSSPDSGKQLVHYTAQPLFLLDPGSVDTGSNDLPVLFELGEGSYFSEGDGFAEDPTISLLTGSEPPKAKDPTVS
Procedure, shortened: as §1

SPIC = biological target: T8, SPIC (Homo sapiens, UniProt Q8N5J4 1-248); settings: protein: recombinant; tags: N-terminal GST; dsDNA, one strand shown
T8 sequence: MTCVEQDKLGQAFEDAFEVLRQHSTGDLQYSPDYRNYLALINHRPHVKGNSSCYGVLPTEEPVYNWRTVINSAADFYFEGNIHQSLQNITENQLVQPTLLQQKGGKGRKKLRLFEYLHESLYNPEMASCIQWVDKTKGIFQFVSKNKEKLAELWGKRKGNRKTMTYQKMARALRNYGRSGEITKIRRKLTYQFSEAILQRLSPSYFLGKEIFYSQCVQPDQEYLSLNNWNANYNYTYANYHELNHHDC
Procedure, shortened: as §1

ELF4 = ELF4 (Homo sapiens, UniProt Q99607 1-663); settings: protein: recombinant; tags: N-terminal GST; dsDNA, one strand shown
ELF4, sequence (Q99607 whole entry): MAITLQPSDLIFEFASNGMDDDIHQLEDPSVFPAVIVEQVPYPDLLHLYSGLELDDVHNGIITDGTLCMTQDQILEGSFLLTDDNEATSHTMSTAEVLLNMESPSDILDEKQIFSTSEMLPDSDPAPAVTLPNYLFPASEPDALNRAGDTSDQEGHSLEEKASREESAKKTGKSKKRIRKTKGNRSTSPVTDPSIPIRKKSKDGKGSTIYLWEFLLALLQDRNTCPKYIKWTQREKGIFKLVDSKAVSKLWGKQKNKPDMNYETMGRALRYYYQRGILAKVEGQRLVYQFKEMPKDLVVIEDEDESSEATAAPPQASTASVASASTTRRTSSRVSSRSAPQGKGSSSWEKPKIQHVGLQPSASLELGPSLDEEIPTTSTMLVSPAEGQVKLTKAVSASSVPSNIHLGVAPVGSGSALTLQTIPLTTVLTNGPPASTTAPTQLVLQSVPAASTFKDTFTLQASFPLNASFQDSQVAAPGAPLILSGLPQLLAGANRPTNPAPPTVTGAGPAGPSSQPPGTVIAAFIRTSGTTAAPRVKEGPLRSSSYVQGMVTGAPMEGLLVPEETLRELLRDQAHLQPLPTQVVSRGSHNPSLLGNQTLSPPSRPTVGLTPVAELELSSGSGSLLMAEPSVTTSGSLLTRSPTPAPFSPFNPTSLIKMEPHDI
Procedure, shortened: as §1

ELK4 = biological target: T9, ELK4 (Homo sapiens, UniProt P28324-2 1-405); settings: protein: recombinant; tags: N-terminal GST; dsDNA, one strand shown
T9 sequence: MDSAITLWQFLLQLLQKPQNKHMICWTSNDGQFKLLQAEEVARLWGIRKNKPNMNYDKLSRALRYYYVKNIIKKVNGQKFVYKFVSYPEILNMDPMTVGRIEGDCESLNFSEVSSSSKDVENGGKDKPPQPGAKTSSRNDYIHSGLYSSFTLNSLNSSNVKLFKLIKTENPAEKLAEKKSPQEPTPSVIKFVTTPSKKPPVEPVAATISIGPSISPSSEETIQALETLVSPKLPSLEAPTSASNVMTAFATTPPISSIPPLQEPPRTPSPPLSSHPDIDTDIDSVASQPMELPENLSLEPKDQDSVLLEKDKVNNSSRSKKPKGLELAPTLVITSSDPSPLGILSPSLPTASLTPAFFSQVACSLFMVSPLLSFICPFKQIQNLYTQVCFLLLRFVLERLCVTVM
Procedure, shortened: as §1

ETV2 = biological target: T10, ETV2 (Homo sapiens, UniProt O00321 1-342); settings: protein: recombinant; tags: N-terminal GST; dsDNA, one strand shown
T10 sequence: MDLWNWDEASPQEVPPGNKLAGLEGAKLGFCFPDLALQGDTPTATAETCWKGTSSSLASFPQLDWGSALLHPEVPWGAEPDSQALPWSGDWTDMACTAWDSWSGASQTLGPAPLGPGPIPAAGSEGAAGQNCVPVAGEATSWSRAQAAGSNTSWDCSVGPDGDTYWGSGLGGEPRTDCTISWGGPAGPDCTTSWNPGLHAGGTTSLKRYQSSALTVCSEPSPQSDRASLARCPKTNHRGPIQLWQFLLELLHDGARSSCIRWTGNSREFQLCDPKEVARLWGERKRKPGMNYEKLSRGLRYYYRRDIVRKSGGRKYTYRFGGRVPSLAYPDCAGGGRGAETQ
Procedure, shortened: as §1

ELF3 = biological target: T11, ELF3 (Homo sapiens, UniProt P78545 1-371); settings: protein: recombinant; tags: N-terminal GST; dsDNA, one strand shown
T11 sequence: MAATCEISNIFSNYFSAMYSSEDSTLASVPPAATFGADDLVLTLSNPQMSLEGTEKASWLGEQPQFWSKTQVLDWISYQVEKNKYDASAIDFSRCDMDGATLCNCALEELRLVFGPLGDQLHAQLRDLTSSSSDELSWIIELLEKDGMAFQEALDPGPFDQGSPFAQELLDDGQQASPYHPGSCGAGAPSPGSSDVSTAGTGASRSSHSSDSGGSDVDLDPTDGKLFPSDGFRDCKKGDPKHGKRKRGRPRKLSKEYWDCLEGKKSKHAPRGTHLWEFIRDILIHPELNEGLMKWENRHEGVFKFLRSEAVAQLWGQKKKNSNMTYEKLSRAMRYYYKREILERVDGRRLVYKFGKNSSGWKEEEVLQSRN
Procedure, shortened: as §1

CRX = CRX (Homo sapiens, UniProt O43186 1-299); settings: protein: recombinant; tags: N-terminal GST; dsDNA, one strand shown
CRX, sequence (O43186 whole entry): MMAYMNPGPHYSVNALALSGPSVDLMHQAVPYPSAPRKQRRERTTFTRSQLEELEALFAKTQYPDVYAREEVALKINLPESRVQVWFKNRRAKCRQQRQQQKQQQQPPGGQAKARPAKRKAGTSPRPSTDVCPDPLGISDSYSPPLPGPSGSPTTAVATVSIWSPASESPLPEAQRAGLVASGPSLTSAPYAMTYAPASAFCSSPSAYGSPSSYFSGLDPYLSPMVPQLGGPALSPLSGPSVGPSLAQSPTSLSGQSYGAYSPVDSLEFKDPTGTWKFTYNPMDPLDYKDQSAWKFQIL
Procedure, shortened: as §1

ETV1 = ETV1 (Homo sapiens, UniProt P50549 1-477); settings: protein: recombinant; tags: N-terminal GST; dsDNA, one strand shown
ETV1, sequence (P50549 whole entry): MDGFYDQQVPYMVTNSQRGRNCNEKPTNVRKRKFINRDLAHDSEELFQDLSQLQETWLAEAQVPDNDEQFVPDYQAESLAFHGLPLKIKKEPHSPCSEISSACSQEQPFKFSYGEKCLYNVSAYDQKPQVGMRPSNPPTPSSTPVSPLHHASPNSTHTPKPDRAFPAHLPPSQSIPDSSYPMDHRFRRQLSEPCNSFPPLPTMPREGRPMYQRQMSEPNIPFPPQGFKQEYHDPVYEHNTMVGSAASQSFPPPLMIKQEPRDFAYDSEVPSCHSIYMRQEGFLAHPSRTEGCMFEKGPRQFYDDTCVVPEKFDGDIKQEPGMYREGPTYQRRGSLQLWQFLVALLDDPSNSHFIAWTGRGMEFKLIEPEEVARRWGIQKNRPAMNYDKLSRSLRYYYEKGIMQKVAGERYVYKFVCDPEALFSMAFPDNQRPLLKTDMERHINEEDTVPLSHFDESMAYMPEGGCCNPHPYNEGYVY
Procedure, shortened: as §1

TACCCT
binding signal (FLI1): 1.33 fold enrichment (6-mer frequency, TF over GST control) | binding signal (ELK1): 1.34 fold enrichment (6-mer frequency, TF over GST control) | binding signal (GABPA): 1.21 fold enrichment (6-mer frequency, TF over GST control) | binding signal (ERG): 1.31 fold enrichment (6-mer frequency, TF over GST control) | binding signal (ELF1): 1.36 fold enrichment (6-mer frequency, TF over GST control) | binding signal (EHF): 1.38 fold enrichment (6-mer frequency, TF over GST control) | binding signal (SPI1): 1.36 fold enrichment (6-mer frequency, TF over GST control) | binding signal (SPIB): 1.3 fold enrichment (6-mer frequency, TF over GST control) | binding signal (ELK3): 1.41 fold enrichment (6-mer frequency, TF over GST control) | binding signal (FEV): 1.29 fold enrichment (6-mer frequency, TF over GST control) | binding signal (ETV5): 1.28 fold enrichment (6-mer frequency, TF over GST control) | binding signal (HSF1): 1.28 fold enrichment (6-mer frequency, TF over GST control) | binding signal (SPIC): 1.38 fold enrichment (6-mer frequency, TF over GST control) | binding signal (ELF4): 1.44 fold enrichment (6-mer frequency, TF over GST control) | binding signal (ELK4): 1.47 fold enrichment (6-mer frequency, TF over GST control) | binding signal (ETV2): 1.35 fold enrichment (6-mer frequency, TF over GST control) | binding signal (ELF3): 1.2 fold enrichment (6-mer frequency, TF over GST control) | binding signal (CRX): 1.45 fold enrichment (6-mer frequency, TF over GST control) | binding signal (ETV1): 1.35 fold enrichment (6-mer frequency, TF over GST control)
